From PubChem BioAssay (Tox21)
“And” between values parts separate entries of the source, which are not always exact repeats. Identical values can stand only once. Results filed as inconclusive are left out. Entries that show only a call come without a potency. Unmarked numbers belong to inactive results. The source made the active and inactive calls. Calls come from the whole dose curve; as a rule, active = well fitted curve in the direction sought with a large enough effect in the repeat runs; inconclusive = weak or mixed curves; inactive = no such curve, though single readings can be large; an effect the other way counts as inactive or inconclusive.

Assays:
[1] = target: Cytochrome P450 2C19 (Homo sapiens) (UniProt P33261); assay: Cytochrome P450 Family 2 Subfamily C Member 19 (CYP2C19) small molecule antagonists: luciferase reporter qHTS assay (AID 1671197); note: nearly all actives have a fitted effect of over 65% in size; for activity change, negative = inhibition: series mostly up to about 120 µM
Sequence of Cytochrome P450 2C19 (Homo sapiens) (P33261 whole entry, looked up): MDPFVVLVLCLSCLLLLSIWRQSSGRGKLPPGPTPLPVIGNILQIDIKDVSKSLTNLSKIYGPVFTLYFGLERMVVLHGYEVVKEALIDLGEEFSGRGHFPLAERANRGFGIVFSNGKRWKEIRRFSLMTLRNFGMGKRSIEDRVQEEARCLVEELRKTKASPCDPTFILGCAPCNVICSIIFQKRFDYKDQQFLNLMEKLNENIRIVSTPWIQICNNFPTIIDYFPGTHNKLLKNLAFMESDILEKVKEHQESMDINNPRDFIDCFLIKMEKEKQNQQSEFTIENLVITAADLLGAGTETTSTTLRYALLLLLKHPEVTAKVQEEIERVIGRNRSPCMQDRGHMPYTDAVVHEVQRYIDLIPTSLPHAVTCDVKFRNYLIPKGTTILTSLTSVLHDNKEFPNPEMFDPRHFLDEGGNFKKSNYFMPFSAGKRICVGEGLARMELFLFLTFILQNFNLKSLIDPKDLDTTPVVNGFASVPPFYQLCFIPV
Outline: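 Compounds were tested on CYP2C19 activity via proluciferin conversion to luciferin. The 37C, 1 h reaction followed NADPH addition; detection reagent stopped it.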

[2] = target: Cytochrome P450 2C9 (Homo sapiens) (UniProt P11712); assay: Cytochrome P450 Family 2 Subfamily C Member 9 (CYP2C9) small molecule antagonists: luciferase reporter qHTS assay (AID 1671198); note: nearly all actives have a fitted effect of over 50% in size; for activity change, negative = inhibition: series mostly up to about 120 µM
Sequence of Cytochrome P450 2C9 (Homo sapiens) (P11712 whole entry, looked up): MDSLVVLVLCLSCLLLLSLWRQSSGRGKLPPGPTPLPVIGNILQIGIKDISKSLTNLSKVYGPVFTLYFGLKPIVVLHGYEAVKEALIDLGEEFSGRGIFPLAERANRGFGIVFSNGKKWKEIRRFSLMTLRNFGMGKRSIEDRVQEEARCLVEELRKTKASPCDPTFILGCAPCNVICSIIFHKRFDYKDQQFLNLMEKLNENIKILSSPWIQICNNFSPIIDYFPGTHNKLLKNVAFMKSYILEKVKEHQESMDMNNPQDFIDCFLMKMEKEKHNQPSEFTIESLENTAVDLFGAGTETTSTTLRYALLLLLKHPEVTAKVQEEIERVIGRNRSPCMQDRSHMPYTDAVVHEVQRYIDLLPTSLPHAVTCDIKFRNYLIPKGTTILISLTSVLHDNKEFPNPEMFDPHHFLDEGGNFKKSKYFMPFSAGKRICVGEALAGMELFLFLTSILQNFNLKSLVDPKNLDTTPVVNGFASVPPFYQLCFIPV
Outline: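 P450-Glo proluciferin substrate with CYP2C9 enzyme; 10 min RT preincubation, then NADPH regeneration 1 h at 37C; luciferin detection reagent 20 min RT, luminescence in relative luminescence units.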

[3] = target: Cytochrome P450 1A2 (Homo sapiens) (UniProt P05177); assay: Cytochrome P450 Family 1 Subfamily A Member 2 (CYP1A2) small molecule antagonists: luciferase reporter qHTS assay (AID 1671199); note: nearly all actives have a fitted effect of over 50% in size; for activity change, negative = inhibition: series mostly up to about 120 µM
Sequence of Cytochrome P450 1A2 (Homo sapiens) (P05177 whole entry, looked up): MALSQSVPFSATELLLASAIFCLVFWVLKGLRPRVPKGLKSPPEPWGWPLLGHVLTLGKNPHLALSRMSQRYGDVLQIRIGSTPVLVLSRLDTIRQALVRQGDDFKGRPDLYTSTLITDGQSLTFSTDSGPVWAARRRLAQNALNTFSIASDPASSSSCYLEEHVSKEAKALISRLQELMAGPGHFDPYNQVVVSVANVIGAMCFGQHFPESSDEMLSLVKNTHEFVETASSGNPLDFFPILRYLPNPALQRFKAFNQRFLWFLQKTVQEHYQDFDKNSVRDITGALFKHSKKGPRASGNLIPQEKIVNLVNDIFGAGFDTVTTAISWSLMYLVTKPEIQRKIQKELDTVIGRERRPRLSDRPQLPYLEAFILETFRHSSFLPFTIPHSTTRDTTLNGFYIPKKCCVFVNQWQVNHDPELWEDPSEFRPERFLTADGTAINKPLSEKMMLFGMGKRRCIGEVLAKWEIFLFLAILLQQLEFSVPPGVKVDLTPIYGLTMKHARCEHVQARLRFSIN
Outline: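 Quantitative high-throughput format using the P450-Glo CYP1A2 system. Reaction initiated by NADPH regeneration solution, 1 h at room temperature, then stopped with detection reagent; luminescence measured 20 min later.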

[4] = target: Voltage-gated inwardly rectifying potassium channel KCNH2 (Homo sapiens) (UniProt Q12809); assay: Human Ether-a-go-go-Related Gene (hERG) channel small molecule antagonists: fluorescence cell-based qHTS assay (AID 1671200); note: nearly all actives have a fitted effect of over 50% in size;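 for activity change, negative = inhibition: hERG-expressing U2OS cells given a thallium stimulus after FluxOR II dye loading; series mostly up to about 77 µM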
Sequence of Voltage-gated inwardly rectifying potassium channel KCNH2 (Homo sapiens) (Q12809 whole entry, looked up): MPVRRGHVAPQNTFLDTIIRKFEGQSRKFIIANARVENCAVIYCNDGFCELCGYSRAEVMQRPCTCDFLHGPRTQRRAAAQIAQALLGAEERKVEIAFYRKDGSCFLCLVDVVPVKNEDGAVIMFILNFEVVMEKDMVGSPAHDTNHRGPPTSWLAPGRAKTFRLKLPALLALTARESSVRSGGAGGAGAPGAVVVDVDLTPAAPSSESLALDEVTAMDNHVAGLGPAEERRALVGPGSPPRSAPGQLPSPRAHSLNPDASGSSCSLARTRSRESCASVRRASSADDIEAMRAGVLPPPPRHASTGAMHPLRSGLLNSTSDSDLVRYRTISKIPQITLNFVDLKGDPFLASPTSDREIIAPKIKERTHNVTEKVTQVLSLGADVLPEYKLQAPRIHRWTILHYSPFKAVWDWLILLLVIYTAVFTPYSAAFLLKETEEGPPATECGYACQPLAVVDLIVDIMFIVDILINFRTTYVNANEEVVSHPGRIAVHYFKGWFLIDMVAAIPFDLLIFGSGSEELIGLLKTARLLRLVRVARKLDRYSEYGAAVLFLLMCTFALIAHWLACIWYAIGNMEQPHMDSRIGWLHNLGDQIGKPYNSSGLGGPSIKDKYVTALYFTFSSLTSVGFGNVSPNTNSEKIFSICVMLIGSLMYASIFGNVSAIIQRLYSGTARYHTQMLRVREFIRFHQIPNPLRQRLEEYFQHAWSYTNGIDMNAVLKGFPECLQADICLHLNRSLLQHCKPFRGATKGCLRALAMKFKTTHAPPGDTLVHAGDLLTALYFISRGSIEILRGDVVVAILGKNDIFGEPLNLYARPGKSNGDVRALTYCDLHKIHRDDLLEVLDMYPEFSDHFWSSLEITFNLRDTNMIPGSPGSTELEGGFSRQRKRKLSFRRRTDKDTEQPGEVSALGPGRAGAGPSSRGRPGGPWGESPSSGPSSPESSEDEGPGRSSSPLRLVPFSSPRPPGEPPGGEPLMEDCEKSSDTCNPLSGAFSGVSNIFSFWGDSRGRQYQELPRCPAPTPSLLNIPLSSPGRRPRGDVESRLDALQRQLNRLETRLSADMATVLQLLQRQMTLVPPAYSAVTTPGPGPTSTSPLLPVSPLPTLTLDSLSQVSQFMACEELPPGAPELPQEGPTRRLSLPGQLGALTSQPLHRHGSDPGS
Outline: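 Thallium served as the potassium surrogate; its influx into dye-loaded U2OS cells carrying the channel was measured by fluorescence over 2 min.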

[5] = target: Cytochrome P450 3A4 (Homo sapiens) (UniProt P08684); assay: Cytochrome P450 Family 3 Subfamily A Member 4 (CYP3A4) small molecule antagonists: luciferase reporter qHTS assay (AID 1671201); note: nearly all actives have a fitted effect of over 50% in size; for activity change, negative = inhibition: series mostly up to about 120 µM
Sequence of Cytochrome P450 3A4 (Homo sapiens) (P08684 whole entry, looked up): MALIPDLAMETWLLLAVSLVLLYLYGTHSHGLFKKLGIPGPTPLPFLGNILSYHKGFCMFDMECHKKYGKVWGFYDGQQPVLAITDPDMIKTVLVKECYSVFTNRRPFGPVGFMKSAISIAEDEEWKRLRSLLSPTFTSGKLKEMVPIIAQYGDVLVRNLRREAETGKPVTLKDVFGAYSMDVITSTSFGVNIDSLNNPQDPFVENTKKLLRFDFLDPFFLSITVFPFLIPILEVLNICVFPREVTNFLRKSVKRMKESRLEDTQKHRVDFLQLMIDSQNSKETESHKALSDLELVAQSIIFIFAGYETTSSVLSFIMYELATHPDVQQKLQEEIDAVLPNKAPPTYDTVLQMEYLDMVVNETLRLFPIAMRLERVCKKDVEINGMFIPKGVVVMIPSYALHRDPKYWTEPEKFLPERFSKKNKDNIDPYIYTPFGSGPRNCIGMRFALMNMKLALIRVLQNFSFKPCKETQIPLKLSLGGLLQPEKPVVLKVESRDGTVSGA
Outline: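 Relative luminescence units after 20 min with luciferin detection reagent served as read-out. Beforehand, CYP3A4 turned over a proluciferin substrate for 1 h at room temperature with NADPH regeneration, following 10 min compound preincubation.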
Potency is the fitted concentration of half-maximal effect.

Q: Which results are given for `O=S(=O)(O)c1ccc(N=Nc2c(O)ccc3ccccc23)cc1`?
A: Potency [1]: 11.2 µM (active); Potency [2]: 31.7 µM (active); Potency [3]: 31.7 µM (active); Potency [4]: inactive

Q: What does the source list for `O=C1CCc2cc(OCCCCc3nnnn3C3CCCCC3)ccc2N1`?
A: Potency [1]: inactive; Potency [2]: 12.3 µM (active); Potency [3]: inactive

Q: With `CCCC(=O)OCOC(=O)C1=C(C)NC(C)=C(C(=O)OC)C1c1cccc(Cl)c1Cl` (stereo unspecified) as the compound, how does the Potency [1] read?
A: 1.74 µM (active)

Q: And the Potency [2]?
A: 2.19 µM (active)

Q: For `CCCCC(CC)COC(=O)CCCCC(=O)OCc1ccccc1` (stereo unspecified), which Potency [1] is on record?
A: 35.6 µM (active)

Q: What about the Potency [2] of the same compound?
A: 15.9 µM (active)

Q: And the Potency [3]?
A: 56.4 µM (active)

Q: What about the Potency [4] of the same compound?
A: inactive

Q: `CN1CCN(Cc2cc(-c3ccc4[nH]c(=O)oc4c3)co2)[C@@H](c2ccc(F)cc2)C1` was tested. Which Potency [2] did it give?
A: inactive

Q: And the Potency [3]?
A: inactive

Q: With `CCCCOC(=O)CC` as the compound, how does the Potency [2] read?
A: inactive

Q: And the Potency [3]?
A: inactive

Q: And the Potency [4]?
A: inactive

Q: For `CCc1oc2ccccc2c1C(=O)c1cc(I)c(O)c(I)c1`, which Potency [2] is on record?
A: 1.38 µM (active)

Q: And the Potency [3]?
A: inactive

Q: And the Potency [4]?
A: inactive

Q: And the Potency [5]?
A: inactive

Q: What does the source list for `NC(=O)c1cccc([N+](=O)[O-])c1`?
A: Potency [2]: inactive; Potency [3]: 35.4 µM (active); Potency [4]: inactive; Potency [5]: inactive

Q: `CC[N+](CC)(CC)CCOc1ccc(/C=C/c2ccccc2)cc1` was tested. Which Potency [2] did it give?
A: inactive

Q: And the Potency [3]?
A: inactive

Q: What about the Potency [4] of the same compound?
A: 8.49 µM (active)

Q: And the Potency [5]?
A: inactive

Q: For `O=C(O)c1cc(O)c2ccccc2c1O`, which Potency [2] is on record?
A: 15.9 µM (active)

Q: What about the Potency [3] of the same compound?
A: 5.64 µM (active)

Q: What does the source list for `C=Cc1ccccc1C=C`?
A: Potency [1]: inactive; Potency [4]: inactive; Potency [5]: inactive

Q: Which results are given for `S=C([S-])NCCNC(=S)[S-].S=C([S-])NCCNC(=S)[S-].[Mn+2].[Zn+2]`?
A: Potency [2]: 3.09 µM (active); Potency [3]: 15.5 µM (active); Potency [4]: inactive; Potency [5]: inactive

Q: How did the Potency [2] turn out when `O=C(O)c1cc(=O)c2ccccc2o1` was run?
A: inactive

Q: What about the Potency [3] of the same compound?
A: inactive

Q: What about the Potency [4] of the same compound?
A: inactive

Q: How did the Potency [2] turn out when `CCCCCCCCCCCCOCCOCCOCCOCCOCCOCCOCCOCCOCCO` was run?
A: 15.5 µM (active)

Q: How did the Potency [2] turn out when `O=C(O)Cc1ccc2c(c1)C(=O)c1ccccc1CO2` was run?
A: inactive

Q: What about the Potency [3] of the same compound?
A: inactive

Q: And the Potency [4]?
A: inactive

Q: What about the Potency [5] of the same compound?
A: inactive

Q: With `O=C(O)c1ccc2cc(C(=O)O)ccc2c1` as the compound, how does the Potency [2] read?
A: inactive

Q: What about the Potency [3] of the same compound?
A: inactive

Q: And the Potency [4]?
A: inactive

Q: With `CC[N+](CC)(CC)CCOC(=O)C(C1CCCC1)C1CCCC1` as the compound, how does the Potency [2] read?
A: inactive

Q: For `CCCCCC(C)OC(=O)COc1ccc(Cl)c2cccnc12` (stereo unspecified), which Potency [2] is on record?
A: 11.2 µM (active)

Q: What about the Potency [3] of the same compound?
A: 5.03 µM (active)

Q: What about the Potency [4] of the same compound?
A: 9.77 µM (active)

Q: And the Potency [5]?
A: 12.6 µM (active)

Q: Which Potency [2] does the source give for `O[C@@H]([C@H](O)[C@H](O)CBr)[C@H](O)CBr` here?
A: inactive

Q: What about the Potency [3] of the same compound?
A: 70.9 µM (active)

Q: What about the Potency [4] of the same compound?
A: inactive

Q: What does the source list for `c1ccsc1`?
A: Potency [2]: inactive; Potency [3]: inactive; Potency [4]: inactive; Potency [5]: inactive

Q: How did the Potency [2] turn out when `Cc1c(C)c2c(c(C)c1O)CC[C@@](C)(CCC[C@H](C)CCC[C@H](C)CCCC(C)C)O2` was run?
A: inactive

Q: And the Potency [3]?
A: inactive

Q: What about the Potency [4] of the same compound?
A: inactive

Q: What about the Potency [5] of the same compound?
A: inactive

Q: How did the Potency [2] turn out when `c1ccc(C(O[C@@H]2CCCN(CCc3ccc4c(c3)OCO4)C2)c2ccccc2)cc1` was run?
A: 17.8 µM (active)

Q: What about the Potency [3] of the same compound?
A: 39.9 µM (active)

Q: And the Potency [4]?
A: 0.977 µM (active)

Q: `CCCCCCCCCCC[C@@H](C[C@@H]1OC(=O)[C@H]1CCCCCC)OC(=O)[C@H](CC(C)C)NC=O` was tested. Which Potency [2] did it give?
A: 2.75 µM (active)

Q: And the Potency [3]?
A: 24.5 µM (active)

Q: Which Potency [1] does the source give for `Sc1nc2ccccc2s1` here?
A: 7.96 µM (active)

Q: And the Potency [4]?
A: inactive

Q: And the Potency [5]?
A: inactive

Q: For `O=C(O)c1cc(-c2ccc(F)cc2F)ccc1O`, which Potency [2] is on record?
A: 24.5 µM (active)

Q: And the Potency [3]?
A: inactive

Q: And the Potency [4]?
A: inactive

Q: What about the Potency [5] of the same compound?
A: inactive

Q: Which Potency [2] does the source give for `CCC(=O)OC(=O)CC` here?
A: inactive

Q: What about the Potency [3] of the same compound?
A: inactive

Q: What about the Potency [4] of the same compound?
A: inactive

Q: What about the Potency [5] of the same compound?
A: inactive

Q: For `CCN1C(=O)c2ccccc2C1Nc1ccc(OCCN2CCCCC2)cc1` (stereo unspecified), which Potency [2] is on record?
A: inactive

Q: What about the Potency [3] of the same compound?
A: inactive

Q: And the Potency [4]?
A: inactive

Q: `CCN(CCN)c1cccc(C)c1` was tested. Which Potency [2] did it give?
A: 40.3 µM (active) and 56.4 µM (active)

Q: And the Potency [3]?
A: 11.4 µM (active) and 20 µM (active)

Q: And the Potency [4]?
A: 24.5 µM (active)

Q: With `C#C[C@]1(OC(C)=O)CC[C@H]2[C@@H]3CCC4=C/C(=N/O)CC[C@@H]4[C@H]3CC[C@@]21CC` as the compound, how does the Potency [2] read?
A: 11 µM (active)

Q: What about the Potency [3] of the same compound?
A: inactive

Q: What about the Potency [4] of the same compound?
A: inactive

Q: With `CCC(C)n1ncn(-c2ccc(N3CCN(c4ccc(OC[C@H]5CO[C@](Cn6cncn6)(c6ccc(Cl)cc6Cl)O5)cc4)CC3)cc2)c1=O` (stereo partly specified) as the compound, how does the Potency [2] read?
A: 13.8 µM (active)

Q: What about the Potency [3] of the same compound?
A: inactive

Q: What about the Potency [4] of the same compound?
A: inactive

Q: `Nc1nc(N)nc(-c2cc(Cl)ccc2Cl)n1` was tested. Which Potency [2] did it give?
A: inactive

Q: And the Potency [3]?
A: 17.4 µM (active)

Q: What about the Potency [4] of the same compound?
A: inactive

Q: What about the Potency [5] of the same compound?
A: inactive

Q: Which activity change, negative = inhibition [1] does the source give for `CC(C)(C)CC(C)(C)c1ccc(Nc2ccc(C(C)(C)CC(C)(C)C)cc2)cc1` here?
A: -21.4% [at 10.5 µM]

Q: What about the activity change, negative = inhibition [4] of the same compound?
A: 0.578% [at 6.97 µM]

Q: What about the activity change, negative = inhibition [5] of the same compound?
A: -20% [at 10.5 µM]

Q: Which results are given for `Clc1ccnc(Cl)n1`?
A: Potency [2]: inactive; Potency [3]: inactive; Potency [4]: inactive

Q: `ClCCl` was tested. Which Potency [2] did it give?
A: inactive

Q: What about the Potency [3] of the same compound?
A: inactive

Q: What about the Potency [4] of the same compound?
A: inactive

Q: What about the Potency [5] of the same compound?
A: inactive

Q: `O=C(Nc1ccc2c(O)c(N=Nc3ccc(N=Nc4ccc(S(=O)(=O)O)cc4)cc3)c(S(=O)(=O)O)cc2c1)c1ccccc1` was tested. Which Potency [2] did it give?
A: 20 µM (active)

Q: What about the Potency [3] of the same compound?
A: 35.6 µM (active)

Q: And the Potency [4]?
A: inactive

Q: Which Potency [2] does the source give for `CC(C)(C)c1csc(-c2cc3cc(OCc4ccccc4CC(=O)O)ccc3o2)n1` here?
A: 56.4 µM (active)

Q: And the Potency [3]?
A: inactive

Q: What about the Potency [4] of the same compound?
A: inactive

Q: With `CCCC[P+](C)(CCCC)CCCC` as the compound, how does the Potency [2] read?
A: inactive

Q: And the Potency [3]?
A: inactive
